In all, about 39,000 compounds went through this assay and about 3,300 (8.5%) were called active. This is one part of a sample in which actives are shown more often than they occur.

The test system of this test is HepG2. Briefly: cytotoxicity call (relative viability < 0.9). The conditions noted are these: 10 µM.
`C[C@@H]1CN([C@H](C)CO)C(=O)Cc2cc(NC(=O)Nc3cccc4ccccc34)ccc2O[C@@H]1CN(C)Cc1ccc(Oc2ccccc2)cc1`: the cytotoxicity call was “active”.
Regarding `COc1ccc([Si](C)(C)[C@@H]2[C@@H](CCOC(=O)NCCCCCC(=O)NO)O[C@@]3(C(=O)N(Cc4ccccc4)c4ccc(NC(=O)[C@@H](C)OC(=O)NCCCCCC(=O)NO)cc43)[C@H]2C)cc1`, the cytotoxicity call was “inactive”.
The value for `CC(=O)O.N=C(N)NN=Cc1c(Cl)cccc1Cl` was “inactive”.
The value for `Cc1noc(C)c1S(=O)(=O)N(C)C[C@H]1Oc2ccc(NC(=O)CCCN(C)C)cc2C(=O)N([C@H](C)CO)C[C@@H]1C` was “inactive”.
The value for `Cc1[nH]c(=O)[nH]c(=O)c1S(=O)(=O)N1CCC(C(=O)N[C@H](C)c2ccccc2)CC1` was “inactive”; that for `O=C(O)CN(CCN(CC(=O)O)CC(=O)O)CCN(CC(=O)O)CC(=O)O` was “inactive”; that for `C[C@@H]1CCCCO[C@H](CN(C)CC2CCCCC2)[C@H](C)CN([C@H](C)CO)C(=O)c2cc(NC(=O)C3CCCCC3)ccc2O1` was “inactive”.
Regarding `COc1cccc(C(=O)Nc2ccc3c(c2)C(=O)N(C)[C@@H]2CC[C@H](CC(=O)NCC(F)(F)F)O[C@@H]2CO3)c1`, the cytotoxicity call was “active”.
The value for `Cc1cccc(S(=O)(=O)N2C[C@H](O)COC[C@@H]3O[C@H](CC(=O)NCCCN4CCOCC4)CC[C@H]32)c1` was “inactive”; that for `Cc1ccc(S(=O)(=O)N(C)C[C@H]2Oc3ccc(N(C)C)cc3CC(=O)N([C@@H](C)CO)C[C@@H]2C)cc1` was “inactive”.
The value for `C[C@@H]1CN(S(=O)(=O)N2CCN(C(=O)c3[nH]nc4ccccc34)CC2)C[C@H](C)O1` was “inactive”; that for `C[C@@H]1CN([C@@H](C)CO)S(=O)(=O)c2ccc(C#CC3CCCCC3)cc2O[C@H]1CN(C)C(=O)Cc1ccncc1` was “inactive”; that for `COCC#Cc1cnc2c(c1)C(=O)N([C@@H](C)CO)C[C@@H](C)[C@H](CN(C)C(=O)CCN1CCCCC1)O2` was “inactive”.
The value for `C[C@H](CO)N1C[C@H](C)[C@@H](CN(C)C(=O)NC2CCCCC2)Oc2c(NC(=O)c3cnccn3)cccc2C1=O` was “inactive”; that for `C[C@@H]1CCCCO[C@@H](CN(C)C(=O)Nc2ccc(F)cc2)[C@@H](C)CN([C@@H](C)CO)C(=O)c2cc(NC(=O)C3CCCCC3)ccc2O1` was “inactive”.
Consider `C[C@H](CO)N1C[C@H](C)[C@@H](CN(C)S(=O)(=O)c2cccs2)Oc2ccc(NC(=O)Cn3cnnn3)cc2CC1=O`, for which the cytotoxicity call is “inactive”.
The value for `Cc1ccc2nc(SCc3ccc4ccccc4c3)[nH]c2c1` was “active”.
The value for `C[C@H]1CN([C@@H](C)CO)C(=O)c2cc(NC(=O)CCC(F)(F)F)ccc2O[C@@H]1CN(C)Cc1ccc(Oc2ccccc2)cc1` was “inactive”; that for `C=CC1=C(C(=O)O)N2C(=O)C(NC(=O)C(=NOCC(=O)O)c3csc(N)n3)C2SC1` (configuration not stated) was “active”; that for `COc1ccccc1C(=O)Nc1ccc2c(c1)C(=O)N(C)[C@@H]1CC[C@H](CC(=O)NCc3ccc(Cl)c(Cl)c3)O[C@@H]1CO2` was “inactive”.
As for `C[C@@H]1CN([C@H](C)CO)C(=O)c2cccc(NC(=O)Nc3cccc4ccccc34)c2O[C@@H]1CN(C)Cc1ccc(Oc2ccccc2)cc1`, the cytotoxicity call is “inactive”.
The value for `C[C@@H]1CN([C@H](C)CO)C(=O)c2cc(NC(=O)CCCCCC(=O)Nc3ccccc3N)ccc2O[C@@H]1CN(C)Cc1ccc(Cl)c(Cl)c1` was “inactive”; that for `COc1ccc([C@@H]2C/C=C\C[C@@H](c3cccc(Cl)c3)NC(=O)[C@@H](c3ccccc3)CC(=O)N2)c(OC)c1` was “inactive”.
For the molecule `C[C@@H]1CN([C@@H](C)CO)C(=O)c2cccc(NC(=O)Nc3ccc(F)cc3)c2O[C@@H]1CN(C)S(C)(=O)=O`, the cytotoxicity call was “inactive”.
The value for `COc1ccc(NC(=O)Nc2ccc3c(c2)C(=O)N([C@H](C)CO)C[C@@H](C)[C@@H](CN(C)CC2CCCCC2)OCCCC[C@@H](C)O3)cc1` was “active”; that for `Cc1ccc(-c2ccc(OC(=O)c3ccccc3F)cc2)cc1` was “inactive”; that for `COc1ccc(S(=O)(=O)N(C)C[C@H]2OCCCC[C@H](C)Oc3ccc(NC(=O)Nc4ccc(F)cc4)cc3C(=O)N([C@@H](C)CO)C[C@H]2C)cc1` was “inactive”.
The value for `C[C@@H]1CN([C@H](C)CO)C(=O)c2cc(NC(=O)Cc3ccccc3)ccc2O[C@@H](C)CCCCO[C@H]1CN(C)C(=O)Nc1ccc(F)cc1` was “inactive”; that for `CO[C@H]1/C=C\O[C@@]2(C)Oc3c(C)c(O)c4c(c3C2=O)[C@]2(C=C(NC(=O)/C(C)=C\C=C/[C@@H](C)[C@@H](O)[C@@H](C)[C@@H](O)[C@@H](C)[C@@H](OC(C)=O)[C@@H]1C)C4=O)OCC(=O)O2` was “inactive”; that for `C[C@@H]1CCCCO[C@@H](CN(C)C(=O)Nc2ccc3c(c2)OCO3)[C@H](C)CN([C@H](C)CO)C(=O)c2cc(NC(=O)C3CCCCC3)ccc2O1` was “inactive”.
The value for `COC(=O)C1C(O)CCC2CN3CCc4c([nH]c5ccccc45)C3CC21.Cl` (configuration not stated) was “inactive”; that for `CCOC(=O)N(C)C[C@H]1OCc2cn(nn2)CCCC(=O)N([C@@H](C)CO)C[C@H]1C` was “inactive”.
Regarding `C=CC[C@H](CC(=O)NCCO)C(=O)N[C@@H](COC(=O)[C@@H](CC=C)CC(=O)OC(C)(C)C)Cc1ccccc1`, the cytotoxicity call is “inactive”.
Regarding `CN(C)CC(=O)N1[C@@H]2c3ccc(C4=CCCC4)c(=O)n3C[C@H]1[C@H](CO)[C@H]2C(=O)NCC1CC1`, the cytotoxicity call was “inactive”.
The value for `C(=N\Cc1cccnc1)/c1c2ccccc2cc2ccccc12` was “active”; that for `C[C@@H]1CN([C@H](C)CO)S(=O)(=O)c2ccc(C#C[C@@H](C)O)cc2O[C@@H]1CN(C)C(=O)C1CCCCC1` was “inactive”; that for `Cc1noc(C)c1NC(=O)Nc1ccc2c(c1)C(=O)N([C@@H](C)CO)C[C@@H](C)[C@H](CN(C)S(=O)(=O)c1cccs1)OCCCC[C@H](C)O2` was “inactive”.
The value for `C[C@@H]1CN([C@H](C)CO)S(=O)(=O)c2ccc(C#Cc3ccc(F)cc3)cc2O[C@H]1CN(C)S(=O)(=O)c1ccc(F)cc1` was “inactive”; that for `Cc1ccc(C(=O)C(C)CN2CCCCC2)cc1.Cl` (configuration not stated) was “inactive”; that for `C[C@H]1CN([C@@H](C)CO)C(=O)Cc2cc(NC(=O)Nc3ccc4c(c3)OCO4)ccc2O[C@H]1CN(C)Cc1ccc(C(=O)Nc2ccccc2N)cc1` was “active”.
The value for `C[C@@H]1CCCCO[C@H](CN(C)Cc2ccc(Cl)c(Cl)c2)[C@H](C)CN([C@@H](C)CO)C(=O)c2cc(NC(=O)Nc3ccc(C(F)(F)F)cc3)ccc2O1` was “active”; that for `C[C@H]1CCCCO[C@@H](CN(C)Cc2ccc(C(F)(F)F)cc2)[C@@H](C)CN([C@@H](C)CO)C(=O)c2cc(NC(=O)c3ccccc3)ccc2O1` was “active”.
Consider `C[C@@H]1CCCCO[C@@H](CN(C)S(=O)(=O)c2ccc(F)cc2)[C@H](C)CN([C@@H](C)CO)C(=O)c2cc(NC(=O)Nc3ccc(F)cc3)ccc2O1`, for which the cytotoxicity call was “inactive”.
Turning to `CCN(CC)C(=O)c1ccc[n+](CC(N)=O)c1`, the cytotoxicity call is “inactive”.
With `CSc1ccc2c(c1)N(CCC1CCCCN1C)c1ccccc1S2.Cl` (configuration not stated), the cytotoxicity call is “active”.
For `COc1ccc(S(=O)(=O)N(C)C[C@H]2Oc3ccc(NC(=O)Cn4cnnn4)cc3C(=O)N([C@@H](C)CO)C[C@H]2C)cc1`, the cytotoxicity call is “inactive”.
The value for `Nc1nc(N)c2c(n1)CCCC2` was “inactive”.

Values taken from the antibiotic and cytotoxicity screens of Wong et al. (2023).
